Compound activity deposited in PubChem by Broad Institute.
Shown are actives, neighbours in structure and some others; about 2.1% of the full set was active somewhere.
PGC1a acetyl inh: lowers PGC1a acetylation signal in U2OS cells; AlphaScreen anti-acetyl-lysine; with virally co-expressed GCN5 acetyltransferase; inhibition, % at 15.6 µM; hit rate 0.17% among 350,000;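 active = every replicate shows inhibition of at least 40%; inconclusive = mean inhibition at least 40% but some replicate below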;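 note: 0% = neutral control wells and 100% = positive control wells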
AF4-AF9 inh: MLL-AF4/AF9 protein interaction inhibition. AID 651704. AlphaScreen, biotin-AF4 peptide binding to FLAG-AF9. hit rate 0.47% among 350,000. inhibition, % at 10 µM;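 active = every replicate reaching a set inhibition limit, whatever the replicate mean, cut at about 25% in these data; inconclusive = mean inhibition reaches that limit but some replicates miss it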;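 note: 0% = plate neutral control median and 100% = total signal loss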
HIV Env fusion: HIV envelope-mediated fusion inhibition. HeLa-JRFL Env/CEM21 cell fusion, luciferase. inhibition, % at 12.3 µM. hit rate 1.1% among 360,000. AID 651610;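 active = mean replicate inhibition score of at least 50 and every replicate individually at or above 50; inconclusive = only one of the two criteria met; inactive = mean below 50 and not all replicates reaching 50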;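 note: 0% = plate neutral controls and 100% = maraviroc near 300 nM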
NSD2 HMT inh: inhibitors of human histone methyltransferase NSD2; O96028; NSD2 peptide methylation, AlphaScreen, 120 min; inhibition, % at 12.5 µM; hit rate 0.54% among 310,000; AID 743445; in the data active = inhibition above about 50%
Target sequence (O96028 whole entry, looked up): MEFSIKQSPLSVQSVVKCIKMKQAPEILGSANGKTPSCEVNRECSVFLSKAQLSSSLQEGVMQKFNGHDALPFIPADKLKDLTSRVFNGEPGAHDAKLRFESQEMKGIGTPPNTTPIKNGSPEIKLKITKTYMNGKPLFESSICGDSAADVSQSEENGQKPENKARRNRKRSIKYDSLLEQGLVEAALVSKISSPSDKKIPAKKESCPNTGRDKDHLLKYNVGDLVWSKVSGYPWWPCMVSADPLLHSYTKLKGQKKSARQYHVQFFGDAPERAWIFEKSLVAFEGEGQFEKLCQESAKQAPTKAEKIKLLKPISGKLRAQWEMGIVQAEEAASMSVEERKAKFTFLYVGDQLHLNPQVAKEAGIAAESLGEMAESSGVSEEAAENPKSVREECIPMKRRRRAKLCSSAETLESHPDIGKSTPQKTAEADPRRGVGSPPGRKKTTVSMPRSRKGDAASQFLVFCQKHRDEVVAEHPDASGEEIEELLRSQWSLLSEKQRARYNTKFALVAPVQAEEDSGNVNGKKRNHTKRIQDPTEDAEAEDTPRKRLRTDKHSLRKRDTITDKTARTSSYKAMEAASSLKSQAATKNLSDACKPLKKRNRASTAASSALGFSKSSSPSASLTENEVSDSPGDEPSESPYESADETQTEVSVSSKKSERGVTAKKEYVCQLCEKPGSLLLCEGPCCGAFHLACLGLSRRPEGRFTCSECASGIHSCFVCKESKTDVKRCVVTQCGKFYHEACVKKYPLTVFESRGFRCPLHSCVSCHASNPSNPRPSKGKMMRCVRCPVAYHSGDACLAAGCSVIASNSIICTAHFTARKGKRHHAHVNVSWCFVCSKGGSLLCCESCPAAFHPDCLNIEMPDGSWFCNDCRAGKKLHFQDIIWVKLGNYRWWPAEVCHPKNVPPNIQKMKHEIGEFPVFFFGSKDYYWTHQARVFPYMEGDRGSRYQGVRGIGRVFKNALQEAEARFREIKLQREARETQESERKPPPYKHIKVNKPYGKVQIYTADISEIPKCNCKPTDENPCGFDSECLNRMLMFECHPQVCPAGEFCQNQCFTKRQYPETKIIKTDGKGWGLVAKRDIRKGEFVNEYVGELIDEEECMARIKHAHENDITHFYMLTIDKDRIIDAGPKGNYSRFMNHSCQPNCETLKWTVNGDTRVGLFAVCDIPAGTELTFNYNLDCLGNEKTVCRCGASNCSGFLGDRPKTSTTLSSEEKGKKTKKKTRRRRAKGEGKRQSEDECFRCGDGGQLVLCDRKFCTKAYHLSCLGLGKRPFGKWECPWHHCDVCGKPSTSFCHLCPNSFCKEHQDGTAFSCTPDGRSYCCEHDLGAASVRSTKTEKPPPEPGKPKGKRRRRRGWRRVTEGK
INS-1E GSIS act: primary screen for activators of insulin secretion dependent on glucose, INS-1E cells, GLuc reporter luminescence; INS-1E GLuc reporter insulin secretion, 2-3 h; activation, % at 16.6 µM; hit rate 0.61% among 370,000;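 active = lowest replicate activation of at least 40%, so every replicate reaches that level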;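 note: 0% = median of neutral control wells and 100% = median of IBMX positive control wells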
Active calls of the source: *; ? = inconclusive; / = no result given; + = active, no number; ! = not active in a repeat; [ ] = dose if it differs, or a comment.

SMILES | PGC1a acetyl inh | AF4-AF9 inh | HIV Env fusion | NSD2 HMT inh | INS-1E GSIS act
NC(Cc1ccc(C(F)(F)F)cc1)c1csc(NC(=O)NCCc2ccccc2)n1 (centres undefined) | 6 | 9 | 66* | 0 | 5
Cc1c(Cc2ccccc2)c(=O)oc2cc(O)ccc12 | 5 | -9 | -32 | -6 | 15
COc1cccc(S(=O)(=O)NCC(=O)N2CCCCCC2)c1 | 4 | -4 | 25 | -1 | 2
O=C(CN(C(=O)CNS(=O)(=O)c1ccc(F)cc1)C1CCCC1)NCc1ccco1 | / | -1 | 9 | -4 | 6
O=C(Nc1cc(S(=O)(=O)N2CCCCC2)ccc1Cl)c1ccccc1NS(=O)(=O)c1ccc(F)cc1 | / | -2 | 71* | 15 | -23
CCCn1c2ccccc2c2cn[nH]c(=O)c21 | -3 | -2 | 3 | 8 | 47*
O=C(Nc1ccc(Br)cn1)c1cccc(S(=O)(=O)N2CCCC2)c1 | -4 | -1 | 56* | 0 | /
CC(=O)c1c(C)oc2c1C(=O)c1ccccc1C2=O | / | 8 | 13 | 7 | 9
O=C(COc1cccc(-n2cnnn2)c1)N1CCOCC1 | -8 | / | -38 | -2 | /
CC1CCC(NCCNC(=O)c2ccco2)CC1 (centres undefined) | 4 | 0 | 5 | 1 | 44*
CCOc1nc(-c2ccccc2)c2cc(C)ccc2n1 | 6 | 0 | 26 | -12 | 6
CCCCn1c(SCC(=O)NCc2ccco2)nc2c(sc3ccccc32)c1=O | / | / | -32 | 9 | /
CCOC(=O)C1=C(CSc2nc3ccccc3s2)NC(=O)NC1c1ccc(OC)cc1 (centres undefined) | 2 | / | 73* | -4 | /
Cc1ccccc1OCCOC(=O)c1c(-c2ccccc2)noc1C | 7 | -4 | 25 | -4 | -11
C[C@H]1CN([C@@H](C)CO)C(=O)Cc2cc(NS(=O)(=O)c3ccc(Cl)cc3)ccc2O[C@H]1CN(C)S(=O)(=O)c1ccc(F)cc1 | -7 | 1 | 15[16.7 µM] | / | -1
COc1ccc(-n2cc(CN(C)C3CCOCC3)c(-c3cccc(F)c3)n2)cc1 | / | 4 | 21 | -2 | -1
N#Cc1nc(COc2ccc(-c3ccccc3)cc2)oc1NCCCN1CCOCC1 | -7 | / | / | -6 | /
CN(C)C(=O)c1ccc(-c2nnc(OCc3nc4ccccc4n3C)c3ccccc23)cc1 | 3 | -2 | 0 | 1 | -17
O=c1c2sccc2nc(SCc2cc(=O)n3cc(Cl)ccc3n2)n1-c1ccc(F)cc1 | / | -20 | / | -4 | 6
COc1ccc(NS(=O)(=O)c2ccc3c(c2)OCCO3)cc1OC | 21 | -1 | 93* | 11 | -27
C[C@H]1CN([C@@H](C)CO)S(=O)(=O)c2ccc(C#Cc3ccccc3)cc2O[C@H]1CN(C)C(=O)C1CC1 | -2 | -1 | 17[16.7 µM] | / | -16
C=CCn1c2ccccc2c(=O)c2cc(C#CC3(O)CCCCC3)ccc21 | / | -6 | -384 | / | 2
COc1cc2c(cc1OC)C(c1ccc(-c3cc(Cl)ccc3Cl)o1)=NCC2 | 10 | 6 | / | / | /
CC(=O)OCn1ncc(N2CCOCC2)c(Br)c1=O | 8 | 42* | 6 | 0 | -1
COc1cc(NC(=O)c2ccc(F)cc2)c(OC)cc1NC(=O)CN1CCOCC1 | -13 | 4 | -4 | 2 | 4
SMILES | PGC1a acetyl inh | AF4-AF9 inh | HIV Env fusion | NSD2 HMT inh | INS-1E GSIS act
C[C@@H]1CN([C@@H](C)CO)C(=O)c2cccc(NS(=O)(=O)c3ccccc3)c2O[C@@H]1CN(C)Cc1ccc(Cl)c(Cl)c1 | -8 | 2 | 73*[16.7 µM] | / | -9
CCOC(=O)c1c(NC(=O)CSc2nnc(CNc3ccc(Cl)cc3)o2)sc(C)c1C | -5 | / | 65* | -2 | /
CCCCOC(=O)Cn1c(=O)n(CC(=O)OCCCC)c2ccccc21 | 0 | / | / | -3 | -12
COc1cc(CNCCc2c[nH]c3ccccc23)ccc1OCc1ccccc1F | -2 | -1 | / | 5 | -29
CNc1ccc2ncc(-c3ccc(OC)c(OC)c3)n2n1 | 58* | -6 | 58* | 9 | 35
CCOC(=O)C1(O)CC(C)=NN1C(=O)c1cccc(Cl)c1 (centres undefined) | -6 | / | -24 | -4 | 22
C=CCn1c(SC(C)C(=O)NCc2ccc3c(c2)OCO3)nc2scc(-c3ccccc3)c2c1=O (centres undefined) | -13 | / | 119* | -1 | -34
COC(=O)[C@H](Cc1ccccc1)N(C)S(=O)(=O)c1cccc(S(=O)(=O)N(C)[C@@H](Cc2ccccc2)C(=O)OC)c1 | -55 | -5 | 9 | / | -3
OCCN1CCN(CC/C=C2/c3ccccc3CSc3ccccc32)CC1 | -4 | 12 | 17 | 6 | -32
COc1ccc(-c2nnn(Cc3nc(N)nc(N4CCOCC4)n3)n2)cc1OC | -6 | / | / | -1 | 96*
COc1ccc(C(O)(C2CCCCC2)C(CN2CCOCC2)c2ccccc2)cc1 (centres undefined) | / | 13 | 74* | -1 | -40
Oc1ccccc1C1SC(c2ccccc2O)SC(c2ccccc2O)S1 (centres undefined) | 25 | -2 | -1 | 0 | 153*
O=[N+]([O-])c1cc2oc3c(c2c(C=NCc2ccncc2)c1O)CCCC3 | / | / | / | 65* | /
N#Cc1cccc(CN2CCC(=O)N([C@H](CO)Cc3ccccc3)CC2)c1 | 1 | 44* | -13 | / | -8
C[C@@H]1CC=CC[C@@H](c2cccc(Cl)c2)NC(=O)[C@@H](C)N(C)C(=O)c2ccccc2O1 (mixture of isomers) | / | / | / | / | -27
CC1CCCCN1c1ncnc(N)c1[N+](=O)[O-] (centres undefined) | / | -3 | 16 | -2 | 38
Cc1cccc(N2CCN(C(=O)CCCSc3nc4ccccc4[nH]3)CC2)c1C | 3 | / | 74* | 1 | -23
Cc1noc(C)c1NC(=O)N[C@H]1CC[C@H](CCNC(=O)C2CCCCC2)O[C@H]1CO | -3 | -2 | 2[16.7 µM] | / | 4
CN1CCN(C(=O)CCN2C(=O)S/C(=C/c3ccc(Cl)cc3)C2=O)CC1 | / | 1 | 24 | 1 | -3
CCSc1ccc2c(c1)N(CCCN1CCN(C)CC1)c1ccccc1S2 | / | 65* | 6 | / | /
CC(C)C(=O)Nc1ccccc1N1CCN(S(C)(=O)=O)CC1 | / | / | 8 | 0 | /
Cc1nc2c(-c3ccc(F)cc3)c(C)nn2c(C)c1CCC(=O)Nc1ccccc1 | -7 | 9 | 63* | / | -25
CN1C(C(=O)NCc2cccs2)=CC(c2ccc(F)cc2)=NS1(=O)=O | -6 | 2 | 71* | 2 | -2
COc1ccc(OC)c(-c2nnc3n2N=C(c2ccc(OC)c(OC4CCOC4)c2)CS3)c1 (centres undefined) | -9 | 17 | -182 | / | /
CCOc1ccc(S(=O)(=O)N2CCCCC2)cc1NC(=O)C1CCC1 | / | 1 | -16 | -1 | -2
COc1ccc(/C=C/C(=O)Nc2ccccc2C(=O)NCC(c2ccc(OC)cc2)N(C)C)cc1 (centres undefined) | / | 26* | -5 | -1 | -7
O=C(Nc1nnc(-c2ccc(F)cc2)s1)C1CCN(S(=O)(=O)c2ccc(Cl)cc2)CC1 | / | / | -86 | -2 | 60*
C[C@H](CO)N1C[C@H](C)[C@H](CN(C)S(=O)(=O)c2cccs2)Oc2ccc(NC(=O)NC3CCCCC3)cc2CC1=O | -5 | 1 | 84*[16.7 µM] | / | -46
Cc1cc(C)c(C)c(S(=O)(=O)NCc2ccncc2)c1C | / | 0 | 57* | -2 | -26
